Rows were chosen to be rich in hits. Some 4.1% of all compounds tested hit in one or more screens of this group.
Beta cell apopt – inhibitors of cytokine-induced beta cell apoptosis, primary screen, luminescence; INS-1E cytokine-induced death, ATP luminescence, 48 h; percent of positive-control rescue, neutral wells zero; protection from apoptosis, % (concentration not given with the values); 0.8% of 300,000 active; AID 435005, 2010;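 active means Every replicate reaches about 75%, or at least half do and their mean reaches it too, limit read from the data; inconclusive means At least half of replicates reach the limit but their mean does not; inactive means Under half of replicates reach the limit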;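 further: 0% = cytokine-treated negative control wells and 100% = positive control rescue; higher means more ATP so stronger rescue from cytokine killing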
Mdm2-MdmX inh – inhibitors of human Mdm2-MdmX association, primary screen, cell-based, luminescence, split luciferase, SaOS-2, uHTS | AID 485346, 2010 | SaOS-2 split-luciferase Mdm2/MdmX complementation | 3% of 330,000 active | Protein Mdm4 (Homo sapiens) + E3 ubiquitin-protein ligase Mdm2 (Homo sapiens), … | inhibition, % at 8 µM;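 active means inhibition of at least 50% at 8 µM in the primary screen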
Target sequence (O15151 whole entry, looked up): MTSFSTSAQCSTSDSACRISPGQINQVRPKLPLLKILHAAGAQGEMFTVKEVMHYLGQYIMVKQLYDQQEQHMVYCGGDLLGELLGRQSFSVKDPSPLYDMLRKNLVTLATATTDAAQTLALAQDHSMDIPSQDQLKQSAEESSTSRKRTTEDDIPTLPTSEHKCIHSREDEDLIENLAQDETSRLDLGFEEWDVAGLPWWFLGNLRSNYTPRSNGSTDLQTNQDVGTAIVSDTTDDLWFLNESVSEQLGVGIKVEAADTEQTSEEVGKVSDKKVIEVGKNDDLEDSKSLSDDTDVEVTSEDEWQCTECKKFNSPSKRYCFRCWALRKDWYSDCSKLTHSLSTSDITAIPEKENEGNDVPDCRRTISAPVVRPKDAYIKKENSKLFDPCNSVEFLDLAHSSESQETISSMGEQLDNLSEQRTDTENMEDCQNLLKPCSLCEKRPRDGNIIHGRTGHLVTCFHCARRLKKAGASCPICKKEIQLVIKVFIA
Target sequence (Q00987 whole entry, looked up): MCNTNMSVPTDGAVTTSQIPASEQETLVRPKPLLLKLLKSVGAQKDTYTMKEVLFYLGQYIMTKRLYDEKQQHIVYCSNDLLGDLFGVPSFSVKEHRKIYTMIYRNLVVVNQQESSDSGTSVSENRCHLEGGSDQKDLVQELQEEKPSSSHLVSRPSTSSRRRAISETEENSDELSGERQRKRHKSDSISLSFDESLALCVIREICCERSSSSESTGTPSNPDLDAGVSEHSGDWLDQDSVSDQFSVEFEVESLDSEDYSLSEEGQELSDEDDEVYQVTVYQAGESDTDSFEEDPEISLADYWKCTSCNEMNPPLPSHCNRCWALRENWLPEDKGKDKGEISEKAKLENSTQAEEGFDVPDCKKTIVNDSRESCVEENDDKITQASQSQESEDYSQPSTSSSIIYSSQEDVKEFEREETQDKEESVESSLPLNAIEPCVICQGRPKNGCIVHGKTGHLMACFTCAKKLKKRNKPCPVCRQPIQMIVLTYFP
CSC inhib – cancer stem cell viability inhibitors, primary screen, luminescence; cancer stem cell-like cells viability; inhibition, % at 7.5 µM; 1.1% of 300,000 active; AID 2717, 2010; in the data active means inhibition above about 75%; inconclusive means no clear call, values can overlap the other calls; tested in HMLE shEcad cells
aSyn UTR inh – MLPCN primary screen, SNCA 5' untranslated region | alpha-synuclein 5'UTR reporter, inhibitor activity | inhibition, % (tested at 7.5 µM) | 0.82% of 300,000 active | AID 1813, 2009; in the data active means inhibition above about 60%; inconclusive means no clear call, values can overlap the other calls;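 further: H4 neuroglioblastoma cells stably carrying SNCA 5'UTR luciferase fusion; 0% = DMSO wells and 100% = positive control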
A1 inh – caspase 3/7 activation in MEF A1-2A-BIM cells, primary screen, A1 inhibitor project, cell-based, luminescence, HTS | Caspase-Glo 3/7 luminescence, 3 h; percent of clofoctol response, vehicle zero | caspase activation, % (no concentration beside the values) | 0.066% of 330,000 active | AID 2462, 2010;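 active means over half of replicate activation scores above 10%, or exactly half above 10 with the replicate mean above 10; inconclusive means replicate mean below 10 yet half the replicates above 10; inactive means over half of replicates below 10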
Starred values were filed as active, the others as inactive; ? = inconclusive; · = no result shown.

SMILES	Beta cell apopt	Mdm2-MdmX inh	CSC inhib	aSyn UTR inh	A1 inh
COCCNC(=S)N(CCc1c(C)[nH]c2ccc(Cl)cc12)Cc1cccs1	0	25	79*	-10	1
Oc1ccc(N2CCN(c3nc(-c4cccs4)nc4ccccc34)CC2)cc1	-1	8	87*	20	0
Cc1ccccc1CN1CCN(c2nc3ccccc3s2)CC1	-3	-124	8	-146	1
Cc1csc2ncnc(N3CCN(S(=O)(=O)c4cccc(C(F)(F)F)c4)CC3)c12	95*	20	3	-7	-2
COc1cccc(N2CCN(S(=O)(=O)c3ccc(-n4cnnn4)cc3)CC2)c1	1	-1	-11	4	0
O=C(CNc1ccc2c(c1)OCO2)N/N=C\c1cn(Cc2ccccc2)c2ccccc12	-5	8	34	81*	0
CCCN(CCC)CCCNC(=O)c1ccc2c(Cl)c3c(nc2c1)CCC3	1	9	14	-40	1
Nc1nc(N)nc(-c2ccccc2)n1	-3	-14	7	0	-1
CCCCCCCC[n+]1c(C)n(-c2ccccc2)c2ccc(NC(C)=O)cc21	102*	-6	-2	-10	2
Cc1ccc(NC(=S)N/N=C/c2c(Cl)cccc2Cl)c(C)c1	41	36	101*	46	0
CC(C)CC(=O)N1CCN(C(=O)c2ccc(-c3ccccc3)cc2)CC1	2	9	-4	-4	0
COC(=O)/C=C/c1ccccc1S(=O)(=O)N(Cc1ccccc1)Cc1ccco1	1	37	62	89*	1
CN(c1cccc(Cl)c1)S(=O)(=O)c1cccc(C(=O)NCc2ccncc2)c1	-1	-4	·	·	0
CCOc1cc(/C=N\NC(N)=O)cc(Br)c1OC(C)C	-9	32	-10	62*	2
O=S(=O)(Nc1c(S(=O)(=O)c2ccccc2)c2nc3ccccc3nc2n1C1CCCCC1)c1ccccc1	2	·	106*	14	-1
c1ccc(-c2nnc3sc(CN4CCc5ccccc54)cn23)cc1	17	11	76*	3	1
C[C@@H]1CN([C@@H](C)CO)C(=O)Cc2cc(NS(=O)(=O)c3ccccc3)ccc2O[C@H]1CN(C)Cc1ccncc1	-2	11	-17	·	1
O=C(/C=C/c1ccc(-c2ccccc2)cc1)NCc1cccnc1	98*	-11	14	-22	0
CCN(CC)C(=O)c1ccc(S(=O)(=O)N2CCC(c3nc4ccccc4s3)CC2)cc1	100*	6	15	-7	0
CC(=O)Nc1cccc(NC(=O)CS(=O)(=O)c2cn(CC(=O)N(C(C)C)C(C)C)c3ccccc23)c1	-14	26	-5	14	-1
O=C(O)CN1C(=O)/C(=C\c2cc(Br)ccc2OCc2ccc(Cl)cc2)SC1=S	-5	·	98*	-7	-1
CC(Nc1ncnc2ccccc12)c1ccccc1 (stereo not drawn)	96*	17	22	47	0
COC1=C(Nc2ccccc2)C(=O)c2ccccc2C1=O	95*	14	·	-73	0
Cc1ccc(/C=C/C(=O)c2ccc(C)cc2)cc1	-3	13	12	-150	1
Cc1ccccc1C(=O)N/N=C/c1ccc([N+](=O)[O-])s1	·	14	·	93*	0
SMILES	Beta cell apopt	Mdm2-MdmX inh	CSC inhib	aSyn UTR inh	A1 inh
CCCCN1C(=O)C(=O)N(CC(=O)Nc2sc(CC)cc2C(=O)OCC)C1=O	-2	-9	1	-4	0
Cc1cc(C(=O)CN2C(=O)C(=O)N(Cc3ccccc3)C2=O)c(C)n1Cc1ccccc1	4	31	97*	·	0
COc1ccc(-c2[nH]ncc2CN2CCC(O)(c3ccc(Cl)cc3)CC2)cc1	-4	13	23	87*	0
Cc1ccc(C)c(S(=O)(=O)Nc2ccc(O)c3ccccc23)c1	99*	19	21	3	1
O=C(COc1ccc(-c2nnco2)cc1)Nc1ccc(C(F)(F)F)cc1	0	26	1	-6	0
Cc1cc(NC(=O)c2cccs2)n(-c2nc3ccccc3[nH]2)n1	50	40	54	-3	-1
Cc1nc2ccc(NS(=O)(=O)c3cccc([N+](=O)[O-])c3)cc2s1	8	10	5	·	-1
CCc1ccc2oc(C(=O)NCC(c3ccc(OC)cc3)N3CCCCC3)c(C)c2c1 (stereo not drawn)	16	38	85*	4	0
O=C1OC(CC(=O)N(Cc2nnc(-c3ccccc3Cl)o2)C2CC2)c2ccccc21 (stereo not drawn)	-4	14	14	·	0
CCCC1=Nc2cc(C(=O)N3CCN(c4ccccn4)CC3)ccc2Sc2ccc(C)cc21	15	12	-9	27	0
Cc1noc(/C=C/N(C)C)c1S(=O)(=O)N1CCCC(C(=O)Nc2ccc(F)cc2F)C1 (stereo not drawn)	-5	12	-18	8	0
CCCCCCc1ccc(N2C[C@H](Cc3ccccc3)[C@@H](CC(=O)Nc3ccccc3)C2=O)cc1	104*	39	36	7	-1
C/C(CC(=O)Nc1ccccn1)=N\NC(=O)c1ccccc1O	37	40	·	71*	0
CCc1ccc(-c2nc(CSCC(=O)NC3CC3)c(C)o2)cc1	5	0	-13	71*	-1
CC(C)(C)C(=O)N1CCc2cc(-c3csc(N)n3)ccc21	0	6	7	66*	1
COc1ccc(C(=O)NCCc2c[nH]c3ccccc23)cc1OC	-6	18	-7	2	-1
C=CCC1NS(=O)(=O)O[C@H](CCCC)[C@@H]1O (stereo partly drawn)	·	-13	-21	-18	1
Nc1c(-c2ccccn2)cnn1-c1nc(-c2ccc(F)cc2)cs1	1	-17	5	-79	0
CCC(C)(C)NC(=O)C(c1cccc(OC)c1OC)N(CCOC)C(=O)CCC(=O)Nc1cc(C)on1 (stereo not drawn)	-1	21	·	-14	0
Cc1[nH]c2ccccc2c1CN1CCC(Cc2ccccc2)CC1	104*	46	63	-21	0
O=C(Cn1nc(C(=O)O)c2ccccc2c1=O)Nc1ccc(Cl)c(S(=O)(=O)N2CCOCC2)c1	2	21	0	·	0
Cc1cc(SCC(=O)Nc2c(C)n(C)n(-c3ccccc3)c2=O)nc2ccccc12	3	4	6	15	0
CCN(CC)CCNc1nc2c(c(=O)[nH]c(=O)n2C)n1CC(O)COc1ccc(Cl)cc1Cl (stereo not drawn)	-5	9	-2	3	-1
O=C(c1cccc(Br)c1)c1coc2ccc(O)cc12	3	-127	91*	·	-3
